Active and inactive are the calls of the source. The calls were made as follows: active = hit-call score of the fitted dose curve at least 0.9, where 1 is the maximum; inactive = score below 0.9.
What was measured:
[1] = APR_HepG2_CellLoss_24hr: Apredica 24-hour HepG2 Assay for Cell Loss (AID 2282908); conditions: high-content imaging;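 as to AC50: fit in both directions so a hit may be cell loss or gain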
In short: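 Nuclei stained with Hoechst 33342 after formaldehyde fixation (3.7%) were imaged at 20x to count cells. Exposure lasted 24 hr, at ten concentrations from 0.39 to 200 uM in duplicate, with 0.5% v/v DMSO. Fit bidirectional, relative to DMSO.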

[2] = APR_HepG2_MicrotubuleCSK_24hr: Apredica 24-hour HepG2 Assay for Microtubule CSK Stabilty (AID 2282909); conditions: HepG2 microtubule cytoskeleton imaging, actives raise or lower the signal
In short: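 Fixed HepG2 cells were stained for alpha-tubulin and imaged after 24 hr exposure to ten concentrations spanning 0.39–200 uM in 0.5% DMSO. Signal change was fitted in both directions relative to DMSO; taxol was the positive control.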

[3] = APR_HepG2_MitoticArrest_24hr: Apredica 24-hour HepG2 Assay for Mitotic Arrest (AID 2282910); conditions: high-content imaging, actives raise or lower the signal
In short: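 HepG2, 24 hr dosing, 0.39–200 uM, 0.5% DMSO final. Formaldehyde-fixed, Triton-permeabilised, anti-phospho-histone H3 plus Hoechst. ArrayScan imaging at 20x; bidirectional fit vs DMSO baseline.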

[4] = APR_HepG2_MitoMass_24hr: Apredica 24-hour HepG2 Assay for Mitochondrial Mass (AID 2282912); conditions: high-content imaging, actives raise or lower the signal
In short: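 Endpoint is MitoTracker Red CMXRos (250 nM, 30 min, pre-fixation) intensity from 20x high-content imaging, nuclei located by Hoechst. Human HepG2 cells received ten concentrations from 0.39 to 200 uM in 0.5% DMSO for 24 hr, duplicate wells. Bidirectional fit relative to DMSO.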

[5] = APR_HepG2_p53Act_24hr: Apredica 24-hour HepG2 Assay for p53 Activation (AID 2282913); conditions: high-content imaging, actives raise or lower the signal;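 also: p53 protein immunofluorescence averaged per cell in HepG2 with Hoechst nuclei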
In short: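 Automated fluorescence imaging quantifies p53 immunostaining in HepG2 cells after a 24 hr exposure (0.39–200 uM, duplicate, 0.5% DMSO). Nuclei are located by Hoechst 33342 staining.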

[6] = APR_HepG2_CellCycleArrest_72hr: Apredica 72-hour HepG2 Assay for Cell Cycle Arrest (AID 2282914); conditions: high-content imaging, actives raise or lower the signal
In short: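 Cell cycle arrest in HepG2 was scored from nuclear DNA content after 72 hr compound treatment (0.39–200 uM). Activity, either gain or loss, was fitted against the DMSO baseline.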

[7] = APR_HepG2_CellLoss_72hr: Apredica 72-hour HepG2 Assay for Cell Loss (AID 2282915); conditions: high-content imaging
In short: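 HepG2 cells exposed 72 h to compound at 0.39–200 uM (10 concentrations, duplicate) in 0.5% DMSO. Fixed with 3.7% formaldehyde and Hoechst 33342-stained. Imaged at 20x; nuclear count gives cell number, fitted bidirectionally versus DMSO.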

[8] = APR_HepG2_MitoMembPot_24hr: Apredica 24-hour HepG2 Assay for Mitochondrial Membrane Potential (AID 2282911); conditions: imaging, actives raise or lower the signal
In short: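 Human hepatoma HepG2 cultures received ten compound concentrations up to 200 uM for 24 hr. Membrane-potential dye signal, captured by automated fluorescence microscopy, was scored for gain or loss against DMSO controls.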

Measured: AC50

Clc1ccc(C(Cl)(Cl)Cl)cc1
not listed: [8]
inactive: all other assays above

COc1ccc(O)c(C(C)(C)C)c1
not listed: [8]
inactive: all other assays above

CCCCCCCCCC[N+](C)(C)CCCCCCCCCC
active: [1] 4.36 µM | [2] 10.9 µM | [3] 4.34 µM | [6] 48.2 µM | [7] 3.25 µM
inactive: [4] | [5]

CC#Cc1cc(C)nc(Nc2ccccc2)n1
active: [6] 96.1 µM | [7] 69.8 µM
inactive: all other assays above

CCCCCCOC(=O)c1ccccc1C(=O)OCCCCCC
active: [1] 97.3 µM | [6] 109 µM | [7] 102 µM
not listed: [8]
inactive: all other assays above

Cc1cccc(C)c1N
not listed: [8]
inactive: all other assays above

CO/C=C(/C(=O)OC)c1ccccc1COc1cccc(C(F)(F)F)n1
active: [1] 9.73 µM | [3] 16.8 µM | [8] 16.4 µM | [7] 3.39 µM
inactive: all other assays above

c1ccc(-c2ccccc2)cc1
inactive: all assays above

CC1=C2C[C@H]3[C@@H](CC=C4C[C@@H](O)CC[C@@]43C)[C@@H]2CC[C@]12O[C@@H]1C[C@H](C)CN[C@H]1[C@H]2C
active: [1] 20.2 µM | [3] 23.8 µM | [4] 35.4 µM | [7] 25.3 µM
inactive: all other assays above

Cc1cc(O)ccc1Cl
not listed: [8]
inactive: all other assays above

Oc1c(Cl)c(Cl)c(Cl)c(Cl)c1Cl
active: [6] 60.8 µM | [7] 55.9 µM
inactive: all other assays above

Cc1ccccc1O
not listed: [8]
inactive: all other assays above

Cc1ccc(O)c(C)c1
inactive: all assays above

ClC1=C(Cl)[C@]2(Cl)[C@@H]3[C@@H]4C[C@@H]([C@H]5O[C@@H]45)[C@@H]3[C@@]1(Cl)C2(Cl)Cl
active: [1] 31.6 µM | [6] 39.2 µM | [7] 34.4 µM
not listed: [8]
inactive: all other assays above

c1cc2ccc3cccc4ccc(c1)c2c34
not listed: [8]
inactive: all other assays above

Oc1ccc(Cl)cc1Cl
not listed: [8]
inactive: all other assays above

CC(C)C(=O)OCC(C)(C)C(OC(=O)C(C)C)C(C)C (centres undefined)
not listed: [8]
inactive: all other assays above

C=CC(N)=O
not listed: [8]
inactive: all other assays above

CCOCCOC(C)=O
not listed: [8]
inactive: all other assays above

Source: PubChem BioAssay (EPA / NIEHS)
